We go through 50 compounds from ChEMBL document CHEMBL4513216, “Probing the Open Global Health Chemical Diversity Library for Multistage-Active Starting Points for Next-Generation Antimalarials” (ACS Infect Dis, 2020).

The whole screen tested about 65,000 compounds, of which about 2,100 (3.2%) showed an effect of 50% or more. The median lay at about -52%. The sample as a whole holds a higher share of strong results than the screen did.

This experiment relates to Plasmodium falciparum. Briefly: Screen against P. falciparum Asexual Blood Stage (ABS), at 5uM. The following applies: tested at 5 uM. Format: functional, Dd2.
Take `CSCCCN1CC[C@@]2(O)CCN(c3ncccn3)C[C@H]2C1`: the INHIBITION came out at 16.4%.

For the compound `Cc1noc(C)c1CN1CCO[C@H]2CNC[C@H]21`, the INHIBITION is given as -38.6%.

On to `c1cncc(N2CCCC3(CN(Cc4cccs4)CCO3)C2)c1` (stereo not given), for which the INHIBITION is recorded as -22.7%.

With `Cn1cc(N2C[C@@H]3CN(Cc4ccccn4)C[C@@H]3C2=O)cn1`, the INHIBITION is given as -120%.

With `Cc1cc(CN2CC[C@]3(C[C@@H](OCC(=O)N(C)C)CO3)C2)no1`, the INHIBITION was -93%.

For the compound `COc1cccc(Cn2cc(C3=CCN(CCO)CC3)cn2)c1`, the INHIBITION was found to be 54.2%.

As for `Cc1cc(N2CCCN3CCC[C@H]3C2)n2nc(C)c(C)c2n1`, the INHIBITION was 9.89%.

As for `CCc1[nH]c2c(CNc3nccc(N)n3)cc(C)cc2c1C`, the INHIBITION is reported as 90.9%.

Consider `NC(=O)CN1CCCN(C(=O)Cc2ccc(F)cc2)CC1`, for which the INHIBITION is given as -158%.

Regarding `Cc1noc(C)c1C(=O)N1CCC2(CC1)c1nc[nH]c1CCN2C`, the INHIBITION is on record as -42.4%.

As to `CC(C)CNC(=O)[C@H]1C[C@H]2CN(Cc3cccnc3)C[C@@H]1O2`, the INHIBITION is listed as -30.9%.

On to `CN(C)C[C@H]1C[C@@H]2CN(Cc3ccco3)C[C@@H]2O1`, for which the INHIBITION was determined as 38.9%.

`COc1ccc(CN2C[C@H]3CN(c4cncnc4)C(=O)[C@H]3C2)cc1`: the INHIBITION was determined as -49.1%.

In the case of `Cc1cnn(CC(C)NCc2ccc(C#N)cc2)c1` (stereo not given), the INHIBITION is on record as -64.7%.

On to `COc1ccc(C(=O)NCCCOC(C)c2ccccc2)c(OC)c1` (stereo not given), for which the INHIBITION was 78.9%.

Take `CN(C)[C@@H]1CN(Cc2cccnc2)C[C@H]1c1cn(C)c2ccccc12`: the INHIBITION is reported as 71.9%.

For `Cc1noc(C)c1CN1CCO[C@H]2CN(Cc3cnn(C)c3)C[C@H]21`, the INHIBITION is listed as 13.9%.

Take `CCCN(Cc1cccnc1)C1CC(C)(C)NC(C)(C)C1`: the INHIBITION was 77.6%.

For the compound `c1ccc(COC[C@H]2CCC[C@@]23CNCCO3)nc1`, the INHIBITION was 44.1%.

`Cc1cccc(Nc2ccc(C3CCCCN3)cn2)n1` (stereo not given): the INHIBITION is reported as 81.4%.

Turning to `CN(C)CCN(C)C(=O)Cn1cccc2cc(-c3ccc(F)cc3)nc1-2`, the INHIBITION is listed as 86.8%.

Turning to `COc1cccc([C@@H]2CCN(Cc3[nH]nc(C)c3Cl)C[C@H]2O)c1`, the INHIBITION is on record as -12.4%.

`CCOCCN(C)C(=O)Nc1cccc2c1CCN(CC)C2`: the INHIBITION is -88.7%.

For `Cc1nc(C2CCN(C)CC2)cc(N2CCOc3ccc(Cl)cc3C2)n1`, the INHIBITION is listed as 70.7%.

For the compound `CC(Cc1cccc(Cl)c1)NC(=O)Nc1cnn(CC(N)=O)c1` (stereo not given), the INHIBITION was -5.01%.

For `CNC(=O)CN1C(=O)CCC12CCCN(Cc1ccccn1)C2` (stereo not given), the INHIBITION is -14.2%.

Regarding `COc1ccc(C2SCC(=O)Nc3n[nH]cc32)c(OC)c1OC` (stereo not given), the INHIBITION is recorded as -164%.

`Cc1cccc(CN2C[C@@H]3CN(Cc4ccoc4)CCO[C@@H]3C2)n1`: the INHIBITION was -60.3%.

On to `CN1CCN(c2ccc(CO)cc2F)CC1`, for which the INHIBITION is -62.7%.

Take `CC(C)(C)C(=O)N1C[C@H](c2ccsc2)[C@H]2CN(C3CCCC3)CC[C@H]21`: the INHIBITION is given as 72.6%.

With `Cc1nc(CN2CCO[C@H]3CN(C(=O)c4ccncc4)C[C@H]32)cs1`, the INHIBITION is on record as -109%.

Regarding `Cc1cnc(N2CCC3(CCCCN3C)C2)nc1` (stereo not given), the INHIBITION worked out at -23.5%.

Consider `O=C(O)[C@@H]1CN(CC(=O)N2CCCCCC2)C[C@H]1c1ccc(F)cc1`, for which the INHIBITION was -66.2%.

As to `CC(=O)N1CCN([C@@H]2CN(C(=O)Cc3ccccc3C)C[C@H]2O)CC1`, the INHIBITION is -146%.

`O=c1[nH]c(NC2CCCC2)nc2nccc(-c3ccco3)c12`: the INHIBITION is recorded as 72.4%.

With `CN(CC1Cc2ccccc2CN1C)C(=O)Cc1cccs1` (stereo not given), the INHIBITION came out at -12.1%.

For `Cc1ccc([C@]2(O)CC[C@H]3CN(Cc4cccnc4)C[C@H]32)nc1`, the INHIBITION was -61.7%.

Take `COCCO[C@@H]1C[C@H]2CN(C(=O)c3cccnc3)CCN2C1`: the INHIBITION is -84.1%.

In the case of `O=C(N[C@H]1COC[C@@H]1N1CCCC1)c1c[nH]nc1C1CCCCC1`, the INHIBITION is on record as -18.2%.

For the compound `CN1C[C@@H]2C[C@H](C(=O)Nc3cccnc3)[C@H](C1)O2`, the INHIBITION was -69.3%.

In the case of `CCN(C)CC1CCN(S(=O)(=O)c2cc(C)c(F)cc2Cl)C1` (stereo not given), the INHIBITION is listed as 79.3%.

Consider `CC(C)c1ccc(CN2CCC3(CCCN(c4nncs4)C3)C2)cc1` (stereo not given), for which the INHIBITION is given as 73.6%.

On to `CN(C)Cc1cncc2c1CCN(Cc1cnn(C)c1)C2`, for which the INHIBITION is listed as -86.8%.

Turning to `Cc1noc(C)c1CN1CCO[C@H]2CN(C3CCOCC3)C[C@H]21`, the INHIBITION came out at 3.95%.

Regarding `OCCN1CCC(c2cncc(-c3cccc(Cl)c3)n2)CC1`, the INHIBITION is given as 71.1%.

`CC(=O)Nc1ccc(-c2ccccc2CCN)cc1`: the INHIBITION is on record as -115%.

Regarding `CCOC(C)c1noc(CN(C)C(=O)C2C(C)(C)C2(C)C)n1` (stereo not given), the INHIBITION was -124%.

Take `c1cc(COC[C@]23COC[C@H]2CN(CC2CCC2)C3)ccn1`: the INHIBITION is -81.5%.

As for `CC(C)N1CCC2(CCCNC2)C1=O` (stereo not given), the INHIBITION is 25.4%.

With `CN(C)[C@@H]1CCN(C(=O)Cc2cccs2)[C@H]1Cc1ccncc1`, the INHIBITION is -51.7%.
